Test results from PubChem BioAssay (NCI).
Values joined by “and” are separate entries in the source; they are usually repeats but may differ in a detail not shown here. Equal entries are not always repeated. Compounds without any hit were thinned out: in the full panel of roughly 83,000, 20% have a hit.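 Results are percent growth after 48 hours of single-concentration exposure. 100 means growth as in untreated cells, lower positive values show inhibition; negative values down to -100 show cell death.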 A number with no mark means an inactive call. Active and inactive are the calls of the source. How the source made its calls: active means growth percent below 10; inactive means the rest.

Test system: MDA-MB-468 breast
Experiment: NCI-60 one-dose screen, 48 h (100 = growth as untreated, 0 = no growth, -100 = all killed)

## CC1(C)N=C(N)N=C(N)N1c1ccc(CCCCc2ccc(S(=O)(=O)F)cc2)c(Cl)c1
10 µM unless noted
  growth: 7.5% (active)

## COC(=O)C1CCC(NC(=O)c2csc([C@@H](C[C@H](C(C)C)N(C)C(=O)[C@@H](NC(=O)[C@H]3CCCCN3C)C(C)C)OC(C)=O)n2)CC1 (stereo partly specified)
10 µM unless noted
  growth: 27.9%

## CC[C@H](C)[C@H](NC(=O)[C@H]1CCCCN1C)C(=O)N(C)[C@H](CCc1nc(C(=O)N[C@@H](Cc2ccccc2)C[C@H](C)C(=O)O)cs1)C(C)C
10 µM unless noted
  growth: 36.1%

## C=CC[PH+](c1ccccc1)c1ccccc1.C=CC[PH+](c1ccccc1)c1ccccc1.[Pt+2].[S-]c1ncccn1.[S-]c1ncccn1
10 µM unless noted
  growth: -5.58% (active)

## COc1ccc2c(ccc3oc([N+](=O)[O-])cc32)c1
10 µM unless noted
  growth: -57.8% (active)

## CC[C@H](C)[C@H](NC(=O)[C@H]1CCCCN1C)C(=O)N(C)[C@H](CCc1nc(C(=O)N[C@@H](Cc2ccccc2)C[C@H](C)C(=O)OC)cs1)C(C)C
10 µM unless noted
  growth: 35%

## N#Cc1c(-n2c(Br)c(Br)c3cc(Br)ccc32)[nH]c2c(Br)cc(Br)cc12
10 µM unless noted
  growth: -16.3% (active)

## COC1[C@@H]2C[C@H]3C(C)(C)O[C@@](C/C=C(/C)C(=O)O)(C2=O)[C@]32Oc3c(CC=C(C)C)c4c(c(O)c3C(=O)[C@H]12)C=CC(C)(C)O4 (stereo partly specified)
10 µM unless noted
  growth: -65.2% (active)

## CO[C@H]1CC[C@@]2(C)C(=CC[C@@H]3[C@@H]2CC[C@]2(C)C(=O)C(=O)C[C@@H]32)C1
10 µM unless noted
  growth: 102%

## ClC1=C(Cl)C(Cl)(C2(Cl)C(Cl)=C(Cl)C(Cl)=C2Cl)C(Cl)=C1Cl
10 µM unless noted
  growth: -59.2% (active)

## Cc1nnc([S-])o1.[Au+].c1ccc([PH+](c2ccccc2)c2ccccc2)cc1
10 µM unless noted
  growth: -6.44% (active)

## COC(=O)[C@@H](C)C[C@H](Cc1ccccc1)NC(=O)c1csc([C@@H](C[C@H](C(C)C)N(C)C(=O)[C@@H](NC(=O)[C@H]2CCCN2C)C2CC2)OC(C)=O)n1
10 µM unless noted
  growth: -9.22% (active)

## Cc1cc(-c2nc3cc(F)ccc3[se]2)cc(F)c1N
10 µM unless noted
  growth: -39% (active)

## c1cnc2[nH]cc(-c3csc(-c4cn(CCCCN5CCCCC5)c5ccccc45)n3)c2c1
10 µM unless noted
  growth: 98.6%

## NC(=O)c1cc([N+](=O)[O-])c(Cl)c([N+](=O)[O-])c1Cl
10 µM unless noted
  growth: -84.9% (active)

## COC(=O)[C@@H](C)C[C@H](Cc1ccccc1)NC(=O)c1cccc([C@@H](C[C@H](C(C)C)N(C)C(=O)[C@@H](NC(=O)[C@H]2CCCCN2C)C2CC2)OC(C)=O)n1
10 µM unless noted
  growth: 35.3%

## NC1CCc2cc(O)c(O)cc2C1 (stereo unspecified)
10 µM unless noted
  growth: 66%

## CC[C@@H]1[C@@H](C)O[C@@](O)([C@@H](C)[C@H](O)[C@H](C)[C@H]2OC(=O)/C=C/C=C/[C@H](C)[C@@H]([C@@H](C)[C@@H](O)[C@H](C)[C@@]3(O)C[C@@H](O[C@H]4C[C@@H](O)[C@H](O)C(C)O4)[C@H](CC)[C@@H](C)O3)OC(=O)/C=C/C=C/[C@@H]2C)C[C@H]1O[C@@H]1C[C@@H](O)[C@H](O)C(C)O1 (stereo partly specified)
10 µM unless noted
  growth: -83.6% (active)

## CN(C)C(=S)SSC(=S)N(C)C
10 µM unless noted
  growth: 96.6% and 108%

## O=C1NC(=O)C(=C/C=C/c2ccccc2)C(=O)N1
10 µM unless noted
  growth: 44.2%

## CCCCCN(CCCCC)CC(O)c1cc(Cl)ccc1OC (stereo unspecified)
10 µM unless noted
  growth: 57.7%

## COc1ccc(/C=C\[N+](=O)[O-])cc1OC
10 µM unless noted
  growth: 53.6% and 11.6%

## C[C@]12CC[C@H]3[C@@H](C[C@@H]4N=C(c5ccc(O)cc5)S[C@@]45C[C@H](O)CC[C@]35C)[C@@H]1CC[C@@H]2O
10 µM unless noted
  growth: 81%

## O=C1CCC2(O)[C@@H]3Cc4ccc(O)c5c4[C@]2(CCN3Cc2ccoc2)C1O5 (stereo partly specified)
10 µM unless noted
  growth: 97.3%

## C/C(=C(\c1ccc(OCCN2CCOCC2)cc1)c1ccc(OC(=O)Cc2ccccc2)cc1)c1ccc(Cl)cc1
10 µM unless noted
  growth: 78.8%

## C[C@]12CC[C@H]3[C@@H](C[C@@H]4SC(Nc5ccccc5)=N[C@@]45CC(O)CC[C@]35C)[C@@H]1CCC2O (stereo partly specified)
10 µM unless noted
  growth: -1% (active)

## COc1ccc(/C=C\c2cc(OC)c(OC)c(OC)c2)cc1OCC(=O)Nc1nc2ccc(C(F)(F)F)cc2s1
10 µM unless noted
  growth: 1.38% (active)

## CC(=O)OCC1OC([S-])C(OC(C)=O)C(OC(C)=O)C1OC(C)=O.[Au+].c1ccc(CN2[CH-]N(Cc3ccccc3)C(c3ccccc3)=C2c2ccccc2)cc1
4.75 µM
  growth: -23.8% (active)
10 µM
  growth: -41.9% (active)

## S=C(SSC(=S)N1CCCCC1)N1CCCCC1
10 µM
  growth: 98.1%
100 µM
  growth: -62.8% (active)
